From PubChem BioAssay AID1159580 (chemical genetic matrix, 2015)
Where “and” joins values, the source holds several entries; their conditions need not be identical. Equal values may be shown once. The whole screen tested about 5,500 compounds, of which about 2,000 (36%) were called active. Roughly 18% stayed inconclusive and do not appear here. Cut-off read from the data, not from the text of the source: active = normalized growth mostly below about 0.91 (no sharp cut-off); inconclusive = no clear call, values can overlap the other calls; inactive = mostly above about 0.92. The list shows a part of the results.

Assay: chemical genetic growth profiling, strain panel (AID 1159580);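 note: tested at 20 µM; growth read once vehicle control cultures reached saturation at 30 °C; 1 = growth at the plate median or of vehicle wells; lower values mean less growth of the strain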
Details: S. cerevisiae deletion strains, growth OD

Measured: normalized growth

CCC(C(=O)O)c1ccccc1 (configuration not stated)
inactive: locus YAL013W, strain DEP1, active compounds read low 1.01 | locus YAL021C, strain ccr4, active compounds read low 0.973 | locus YAL026C, strain drs2, active compounds read low 0.992 | locus YAL030W, strain snc1, active compounds read low 0.989 | locus YBL061C, strain skt5, active compounds read low 0.999 | locus YBR009C, strain hhf1, active compounds read low 0.991 | locus YBR021W, strain FUR4, active compounds read low 1.01 | locus YBR023C, strain chs3, active compounds read low 0.993 | locus YBR171W, strain sec66, active compounds read low 0.987 | locus YBR229C, strain ROT2, active compounds read low 0.997 | locus YBR231C, strain swc5, active compounds read low 1.01 | locus YBR279W, strain paf1, active compounds read low 1 | locus YCL011C, strain gbp2, active compounds read low 0.979 | locus YCL016C, strain dcc1, active compounds read low 0.982 | locus YCL029C, strain bik1, active compounds read low 1.01 | locus YCL061C, strain MRC1, active compounds read low 0.982 | locus YCL069W, strain vba3, active compounds read low 0.993 | locus YCR088W, strain abp1, active compounds read low 0.988 | locus YDL005C, strain med2, active compounds read low 0.98 | locus YDL035C, strain GPR1, active compounds read low 1.03 | locus YDL040C, strain nat1, active compounds read low 0.988 | locus YDL074C, strain BRE1, active compounds read low 1.02 | locus YDL101C, strain DUN1, active compounds read low 1 | locus YDL134C, strain PPH21, active compounds read low 1 | locus YDL185W, strain tfp1, active compounds read low 0.984 | locus YDL192W, strain arf1, active compounds read low 1 | locus YDR001C, strain nth1, active compounds read low 0.987 | locus YDR069C, strain doa4, active compounds read low 0.999 | locus YDR101C, strain arx1, active compounds read low 0.998 | locus YDR137W, strain rgp1, active compounds read low 0.97 | locus YDR150W, strain NUM1, active compounds read low 1.01 | locus YDR159W, strain sac3, active compounds read low 0.964 | locus YDR162C, strain NBP2, active compounds read low 1.01 | locus YDR195W, strain ref2 0.98 | locus YDR297W, strain sur2, active compounds read low 0.983 | locus YDR318W, strain mcm21, active compounds read low 0.994 | locus YDR334W, strain swr1, active compounds read low 0.975 | locus YDR335W, strain msn5, active compounds read low 1.02 | locus YDR388W, active compounds read low 0.996 | locus YDR392W, strain spt3, active compounds read low 0.991 | locus YDR502C, strain sam2, active compounds read low 1 | locus YEL003W, strain gim4, active compounds read low 0.997 | locus YEL037C, strain rad23, active compounds read low 0.989 | locus YEL061C, strain CIN8 (second series), active compounds read low 0.998 | locus YEL061C, strain CIN8, active compounds read low 1.01 | locus YER015W, strain faa2, active compounds read low 0.992 | locus YER016W, strain bim1, active compounds read low 0.976 | locus YER110C, active compounds read low 1 | locus YER111C, strain swi4, active compounds read low 0.979 | locus YER155C, strain BEM2 (second series), active compounds read low 0.975 | locus YER155C, strain BEM2, active compounds read low 1.01 | locus YER167W, strain BCK2, active compounds read low 1 | locus YFR010W, strain ubp6, active compounds read low 0.995 | locus YGL078C, strain dbp3, active compounds read low 0.979 | locus YGL086W, strain mad1, active compounds read low 0.998 | locus YGL167C, strain pmr1, active compounds read low 1 | locus YGL173C, strain kem1, active compounds read low 0.997 | locus YGL227W, strain vid30, active compounds read low 0.978 | locus YGL240W, strain doc1, active compounds read low 1.02 | locus YGL248W, strain PDE1, active compounds read low 1 | locus YGL253W, strain hxk2, active compounds read low 0.99 | locus YGR078C, strain PAC10, active compounds read low 1.02 | locus YGR135W, strain pre9, active compounds read low 1.03 | locus YGR229C, strain SMI1, active compounds read low 1.01 | locus YGR252W, strain gcn5, active compounds read low 0.976 | locus YHR013C, strain ard1, active compounds read low 0.963 | locus YHR027C, strain rpn1, active compounds read low 1 | locus YHR030C, strain SLT2, active compounds read low 1 and 0.961 | locus YHR079C, strain IRE1 (second series), active compounds read low 1 | locus YHR079C, strain IRE1, active compounds read low 0.959 | locus YHR094C, strain hxt1, active compounds read low 0.997 | locus YHR129C, strain ARP1, active compounds read low 0.995 | locus YHR142W, strain chs7, active compounds read low 1.02 | locus YHR200W, strain rpn10, active compounds read low 1 | locus YIL066C, strain RNR3, active compounds read low 1.01 | locus YIL073C, strain SPO22, active compounds read low 1.03 | locus YIL125W, strain kgd1, active compounds read low 0.971 | locus YIR030C, strain dcg1, active compounds read low 1.01 | locus YJL092W, strain hpr5, active compounds read low 0.979 | locus YJL095W, strain BCK1 (second series), active compounds read low 0.985 | locus YJL095W, strain BCK1, active compounds read low 1.02 and 0.968 | locus YJL115W, strain asf1, active compounds read low 0.984 | locus YJL129C, strain trk1, active compounds read low 0.983 | locus YJL134W, strain LCB3, active compounds read low 1.01 | locus YJL154C, strain vps35, active compounds read low 0.988 | locus YJL164C, strain tpk1, active compounds read low 0.98 | locus YJL166W, strain qcr8, active compounds read low 0.995 | locus YJL168C, strain set2, active compounds read low 0.995 | locus YJL187C, strain SWE1 (second series), active compounds read low 1 | locus YJL187C, strain SWE1, active compounds read low 0.971 | locus YJR043C, strain POL32, active compounds read low 1.03 | locus YJR066W, strain TOR1, active compounds read low 0.887
